From PubChem BioAssay (Tox21)
Unmarked numbers belong to inactive results. Inconclusive results are not listed. A call without a number means that no potency is given here. The source made the active and inactive calls. Calls come from the whole dose curve; as a rule, active = well fitted curve in the direction sought with a large enough effect in the repeat runs; inconclusive = weak or mixed curves; inactive = no such curve, though single readings can be large; an effect the other way counts as inactive or inconclusive.

Key:
[1] = Caspase-3/7 induction in HepG2 cells by small molecules, qHTS assay (AID 1346978); note: nearly all actives have a fitted effect of over 15% in size
Outline: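 Wild-type HepG2 cells (2,000/well) were settled 5 h at 37 C, 5% CO2, then exposed to compounds in DMSO for 17 h. Caspase-3/7 activity was read by luminescence 30 min after adding Caspase-Glo 3/7 reagent at room temperature.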

[2] = Caspase-3/7 induction in CHO-K1 cells by small molecules, qHTS cell viability counter screen (AID 1346979); note: nearly all actives have a fitted effect of over 35% in size; note: potency is the fitted concentration of half-maximal effect
Outline: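 Wild-type CHO-K1 cells (1,500/well) treated with compound after 5 h plating; after 16 h at 37C, viability read as CellTiter-Fluor fluorescence following 1 h reagent incubation, in the same wells as the caspase read.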

[3] = Caspase-3/7 induction in CHO-K1 cells by small molecules, qHTS assay (AID 1346980); note: nearly all actives have a fitted effect of over 15% in size
Outline: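 Wild-type cells were seeded at 1,500 per well and settled 5 hr at 37 C, 5% CO2, then exposed to DMSO-dissolved compounds for 17 hr. Caspase-Glo 3/7 reagent was added, and luminescence was read after 30min at room temperature.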

[4] = molecular target: Nuclear receptor subfamily 1 group I member 2 (Homo sapiens) (UniProt O75469); assay: Human pregnane X receptor (PXR) small molecule agonists, qHTS assay (AID 1346982); note: nearly all actives have a fitted effect of over 35% in size; note: potency is the fitted concentration of half-maximal effect
Outline: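 We seeded PXR-Luc HepG2 cells in assay medium containing 5% charcoal-stripped FBS, added compounds 5 hr later, incubated 24 hr, and read luminescence with ONE-Glo reagent.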

[5] = molecular target: Cytochrome P450 2D6 (Homo sapiens) (UniProt P10635); assay: Cytochrome P450 Family 2 Subfamily D Member 6 (CYP2D6) small molecule antagonists: luciferase reporter qHTS assay (AID 1671196); note: nearly all actives have a fitted effect of over 50% in size; note: potency is the fitted concentration of half-maximal effect; for activity change, negative = inhibition: series mostly up to about 120 µM
Outline: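 Luminescence (RLU), read 20 min after detection reagent, indicated CYP2D6 conversion of proluciferin to luciferin during a 1 h NADPH-dependent reaction at room temperature.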

[6] = molecular target: Cytochrome P450 2C19 (Homo sapiens) (UniProt P33261); assay: Cytochrome P450 Family 2 Subfamily C Member 19 (CYP2C19) small molecule antagonists: luciferase reporter qHTS assay (AID 1671197); note: nearly all actives have a fitted effect of over 65% in size; note: potency is the fitted concentration of half-maximal effect; for activity change, negative = inhibition: series mostly up to about 120 µM
Outline: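 CYP2C19 P450-Glo, 1536-well qHTS. Cpd + enzyme/proluciferin substrate 10 min RT; + NADPH regen, 37C 1 h; stop with luciferin detection reagent, 20 min RT, luminescence (RLU). Pos ctrl ketoconazole.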

[7] = molecular target: Nuclear receptor subfamily 1 group I member 2 (Rattus norvegicus) (UniProt Q9R1A7); assay: Rat pregnane X receptor (rPXR) activation by small molecules, qHTS assay (AID 1346983); details: rPXR luciferase reporter cells, One-Glo luminescence, 24 h; max activation: stronger effect = higher value; note: nearly all actives have a fitted effect of over 20% in size
Outline: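 Cell-based rPXR luciferase reporter assay, 2,000 cells per well, rested 5hr at 37 C before compound addition in DMSO, then 24 hr at 37 C. One-Glo reagent was added and luminescence read after 30 min at room temperature.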

[8] = molecular target: Nuclear receptor subfamily 1 group I member 2 (Homo sapiens) (UniProt O75469); assay: CYP3A4 induction through human pregnane X receptor (PXR) by small molecules, qHTS assay (AID 1346984); note: nearly all actives have a fitted effect of over 40% in size
Outline: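 qHTS, concentration-response format: HepG2 DPX-2 line, PXR/CYP3A4-luc. Exposure 24 h, 37C. Substrate Luciferin-IPA 3uM final, 3 h. Detection One-Glo, 30 min RT.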

[9] = molecular target: Nuclear receptor subfamily 1 group I member 2 (Homo sapiens) (UniProt O75469); assay: Human pregnane X receptor (PXR) activation by small molecules, qHTS assay (AID 1346985); note: nearly all actives have a fitted effect of over 40% in size
Outline: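 DPX-2 cells (HepG2 co-transfected with a PXR response element and a CYP3A4-promoter luciferase construct) were seeded at 2,000 per well, rested 5 hr at 37C, then exposed to DMSO-dissolved compounds for 24 hr. Activation was read as luciferase luminescence.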

[10] = Caspase-3/7 induction in HepG2 cells by small molecules, qHTS cell viability counter screen (AID 1346981); note: series mostly up to about 92 µM; nearly all actives have a fitted effect of over 30% in size
Outline: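 Multiplexed with the caspase-3/7 assay: HepG2 cells, 16 hr compound treatment, CellTiter-Fluor viability detection by fluorescence.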

Sequence of Cytochrome P450 2D6 (Homo sapiens) (P10635 whole entry, looked up): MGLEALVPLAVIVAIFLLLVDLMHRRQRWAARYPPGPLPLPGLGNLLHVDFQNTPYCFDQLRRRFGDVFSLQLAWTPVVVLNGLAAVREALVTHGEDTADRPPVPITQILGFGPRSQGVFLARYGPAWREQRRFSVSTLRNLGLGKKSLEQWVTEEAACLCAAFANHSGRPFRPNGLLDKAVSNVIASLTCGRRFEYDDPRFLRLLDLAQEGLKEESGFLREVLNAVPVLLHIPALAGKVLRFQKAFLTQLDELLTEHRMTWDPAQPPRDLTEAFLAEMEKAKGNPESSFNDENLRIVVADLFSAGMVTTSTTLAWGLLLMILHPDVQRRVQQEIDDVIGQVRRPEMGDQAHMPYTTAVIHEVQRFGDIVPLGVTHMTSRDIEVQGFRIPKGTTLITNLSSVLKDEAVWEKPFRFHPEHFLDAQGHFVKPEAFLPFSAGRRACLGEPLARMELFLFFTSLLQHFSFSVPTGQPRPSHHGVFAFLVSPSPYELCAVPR
Sequence of Nuclear receptor subfamily 1 group I member 2 (Homo sapiens) (O75469 whole entry, looked up): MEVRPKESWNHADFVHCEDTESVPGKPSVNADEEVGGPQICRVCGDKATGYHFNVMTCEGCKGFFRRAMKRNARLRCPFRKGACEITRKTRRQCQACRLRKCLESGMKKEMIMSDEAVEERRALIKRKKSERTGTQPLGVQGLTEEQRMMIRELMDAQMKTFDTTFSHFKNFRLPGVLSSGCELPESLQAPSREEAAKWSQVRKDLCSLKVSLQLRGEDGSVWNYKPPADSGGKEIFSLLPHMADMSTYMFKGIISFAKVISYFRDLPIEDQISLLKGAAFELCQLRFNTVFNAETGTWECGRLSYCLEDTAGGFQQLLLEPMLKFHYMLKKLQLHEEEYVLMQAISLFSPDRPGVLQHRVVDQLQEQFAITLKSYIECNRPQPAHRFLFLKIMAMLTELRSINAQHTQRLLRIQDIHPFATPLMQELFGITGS
Sequence of Cytochrome P450 2C19 (Homo sapiens) (P33261 whole entry, looked up): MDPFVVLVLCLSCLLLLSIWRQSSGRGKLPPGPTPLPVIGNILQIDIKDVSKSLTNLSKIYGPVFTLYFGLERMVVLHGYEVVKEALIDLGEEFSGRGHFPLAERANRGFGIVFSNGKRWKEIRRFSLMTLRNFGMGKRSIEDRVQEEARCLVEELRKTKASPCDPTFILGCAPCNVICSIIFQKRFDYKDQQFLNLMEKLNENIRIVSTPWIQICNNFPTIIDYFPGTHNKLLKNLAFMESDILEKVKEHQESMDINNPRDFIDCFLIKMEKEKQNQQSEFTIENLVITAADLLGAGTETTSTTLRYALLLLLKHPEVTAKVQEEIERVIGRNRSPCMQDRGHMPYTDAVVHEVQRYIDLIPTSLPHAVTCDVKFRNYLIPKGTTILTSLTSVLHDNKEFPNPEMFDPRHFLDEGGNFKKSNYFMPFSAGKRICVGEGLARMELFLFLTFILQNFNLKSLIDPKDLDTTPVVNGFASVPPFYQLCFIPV
Sequence of Nuclear receptor subfamily 1 group I member 2 (Rattus norvegicus) (Q9R1A7 whole entry, looked up): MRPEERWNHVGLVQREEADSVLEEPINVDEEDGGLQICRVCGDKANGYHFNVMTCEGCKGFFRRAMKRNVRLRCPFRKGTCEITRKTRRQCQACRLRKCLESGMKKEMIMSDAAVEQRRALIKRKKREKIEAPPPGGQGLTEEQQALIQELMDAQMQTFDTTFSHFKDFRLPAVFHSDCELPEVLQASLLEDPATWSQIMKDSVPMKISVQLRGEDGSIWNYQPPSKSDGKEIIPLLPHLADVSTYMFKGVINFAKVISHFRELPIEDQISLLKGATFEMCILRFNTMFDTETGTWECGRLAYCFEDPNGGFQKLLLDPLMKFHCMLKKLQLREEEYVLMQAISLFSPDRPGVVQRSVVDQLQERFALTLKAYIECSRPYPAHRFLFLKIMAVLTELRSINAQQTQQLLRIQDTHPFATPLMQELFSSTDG

C=CC(=O)OCC(O)COc1ccccc1 (stereo unspecified)
Potency [1]: inactive
Potency [2]: 61.1 µM (active)
Potency [3]: inactive
Potency [4]: inactive
Potency [5]: inactive
Potency [6]: 35.6 µM (active)

Nc1cc(Cl)c([N+](=O)[O-])cc1O
Potency [1]: inactive
Potency [2]: 68 µM (active)
Potency [3]: inactive
Potency [4]: 54 µM (active)
Potency [5]: inactive
Potency [6]: inactive

O=C1OC(OC(=O)c2cccnc2Nc2cccc(C(F)(F)F)c2)c2ccccc21 (stereo unspecified)
Potency [1]: inactive
Potency [2]: inactive
Potency [3]: inactive
Potency [4]: inactive
max activation [7]: -3.51%
Potency [8]: inactive
Potency [9]: inactive

C=CCCCCCCC=C
Potency [1]: inactive
Potency [2]: inactive
Potency [10]: inactive

CCc1ccc(C)nc1
Potency [1]: inactive
Potency [2]: inactive
Potency [10]: inactive
Potency [4]: inactive
Potency [5]: inactive
Potency [6]: inactive

Cc1cccc(Br)c1
Potency [1]: inactive
Potency [2]: inactive
Potency [3]: inactive
Potency [10]: inactive
Potency [5]: inactive
Potency [6]: 35.8 µM (active)

CC(COC(=O)c1ccccc1)OC(=O)c1ccccc1 (stereo unspecified)
Potency [1]: inactive
Potency [2]: inactive
Potency [10]: inactive
Potency [4]: inactive
Potency [6]: 20 µM (active)

CCN1CCN(c2cc(-c3ccc(F)cc3)c3c(n2)CCCCCC3)CC1
caspase activation [1]: 0.316% [at 19 µM]
activity change, negative = cytotoxicity [2]: 0.368% [at 19 µM]
activity change, negative = cytotoxicity [10]: -1.31% [at 19 µM]
activation [4]: -23.7% [at 19 µM]
Potency [5]: 6.74 µM (active)
activity change, negative = inhibition [6]: -2.56% [at 23.6 µM]

CCC(C)c1ccccc1 (stereo unspecified)
Potency [1]: inactive
Potency [2]: inactive
Potency [10]: inactive
Potency [4]: inactive
Potency [5]: inactive
Potency [6]: inactive

C=CC(C)C#N (stereo unspecified)
Potency [1]: inactive
Potency [2]: inactive
Potency [3]: inactive
Potency [4]: inactive
Potency [5]: inactive
Potency [6]: inactive

CC(C)CCOCCC(C)C
Potency [1]: inactive
Potency [3]: inactive
Potency [10]: inactive
Potency [4]: inactive

C[C@H]1O[C@@H](O[C@H]2[C@@H](O)C[C@H](O[C@H]3[C@@H](O)C[C@H](O[C@H]4CC[C@@]5(C)[C@H](CC[C@@H]6[C@@H]5C[C@@H](O)[C@]5(C)[C@@H](C7=CC(=O)OC7)CC[C@]65O)C4)O[C@@H]3C)O[C@@H]2C)C[C@H](O)[C@@H]1O
Potency [1]: inactive
Potency [2]: inactive
Potency [10]: inactive
max activation [7]: -1.12%

CC(C)(C)c1n[nH]c(=O)n(N)c1=O
Potency [1]: inactive
Potency [3]: inactive
Potency [10]: inactive
Potency [4]: inactive
Potency [5]: inactive
Potency [6]: inactive

Cc1ccc(N)cc1O
Potency [1]: inactive
Potency [2]: 52.9 µM (active)
Potency [10]: inactive
Potency [4]: 34.4 µM (active)
Potency [6]: 3.56 µM (active)
